Data reported in PubChem BioAssay (NCATS).
Records with an inconclusive call do not appear. The source made the active and inactive calls. Calls follow the shape of the dose curve; as a rule, active = well fitted curve in the direction sought with a large enough effect; inconclusive = small, poorly fitted or top-dose-only effect, or another doubt; inactive = no such curve, though single readings can be large; an effect the other way counts as inactive or inconclusive.

Columns and labels:
[1] = Cellular Toxicity (caspase-3) Mesangial (AID 660); settings: mesangial cells, normalized: DMSO 0%, 100 µM tamoxifen 100%; at 91.7 µM (top of the series);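 also: combined caspase 3 and 7 activity read by Caspase-Glo luminescence; cells exposed to compound for 16 h before the caspase read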
Outline: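 Seed cells derived from normal human renal glomeruli, incubate 5 h, add compounds across concentrations and incubate 16 h at 37 °C. Caspase 3/7 activation is then quantified by luciferase light, with AC50 derived by Hill modeling.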

[2] = Cellular Toxicity (caspase-3) SK-N-SH (AID 661);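 also: 0% = DMSO basal and 100% = 10 µM staurosporine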
Outline: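 Cells were seeded and incubated 5 hr at 37 °C, dosed with compound over a concentration range for 16 hr, then given Caspase-Glo 3/7 reagent for 1 hr at room temperature before luminescence reading.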

[3] = Cellular Toxicity (caspase-3) H-4-II-E (AID 663); settings: H-4-II-E rat hepatoma, scaled: DMSO 0%, 100 µM tamoxifen 100%; at 92.2 µM (top of the series);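 also: cells exposed to compound for 16 hr before readout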
Outline: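 Caspase 3/7 activation measured by luminescent aminoluciferin substrate cleavage after 16 hr compound treatment of H-4-II-E cells in complete medium. Increase normalized between DMSO (basal) and 100 uM tamoxifen (100%); Hill-equation AC50 from concentration-response.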

[4] = Cellular Toxicity (caspase-3) Hek293 (AID 664); settings: HEK293 caspase-3 activation, DMSO = 0%, 100 µM tamoxifen = 100%; at 92.2 µM (top of the series);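 also: cells exposed to compound for 16 h at 37 °C before readout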
Outline: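 qHTS, HEK293 (human embryonic kidney), 16 h cpd exposure in complete medium. Caspase-3/7 activation = luminescence increase; normalized to DMSO/100 uM tamoxifen; Hill-fit AC50.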

[5] = Cellular Toxicity (caspase-3) N2a (AID 665);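 also: compound exposure lasted 16 h at 37 °C before readout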
Outline: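 Caspase-3/7 activation, measured as increased luminescence from aminoluciferin release, is quantified in mouse N2a cells exposed to compounds for 16 h. Values are normalized to DMSO and 10 uM staurosporine, with AC50 derived by Hill modelling.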

[6] = Cellular Toxicity (caspase-3) NIH 3T3 (AID 666);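 also: caspase signal read after 16 h compound exposure; 0% = DMSO basal and 100% = 100 µM tamoxifen stimulation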
Outline: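 Cells were plated at 1000 per well and incubated 5 hr at 37°C, then compound was added for 16 hr. Caspase-Glo 3/7 reagent followed for 20 min at room temperature before luminescence was read.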

[7] = Cellular Toxicity (caspase-3) Renal Proximal Tubule (AID 667); settings: Potency: caspase-3 activation;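 also: cells exposed to compound for 16 hours at 37 °C before detection; 0% = DMSO basal and 100% = 10 µM staurosporine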
Outline: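 In qHTS format, rat primary proximal tubule cells seeded at 1000 per well are exposed to compounds for 16 hours at 37 °C. An increase in Caspase-Glo 3/7 luminescence indicates caspase activation.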

[8] = target: Cytochrome P450 3A4 (Homo sapiens) (UniProt P08684); assay: qHTS Assay for Inhibitors and Substrates of Cytochrome P450 3A4 (AID 884); also: % is scaled to controls: 0 for no effect and ±100 for the full control effect; nearly all actives have a fitted effect of over 50% in size
Sequence of Cytochrome P450 3A4 (Homo sapiens) (P08684 whole entry, looked up): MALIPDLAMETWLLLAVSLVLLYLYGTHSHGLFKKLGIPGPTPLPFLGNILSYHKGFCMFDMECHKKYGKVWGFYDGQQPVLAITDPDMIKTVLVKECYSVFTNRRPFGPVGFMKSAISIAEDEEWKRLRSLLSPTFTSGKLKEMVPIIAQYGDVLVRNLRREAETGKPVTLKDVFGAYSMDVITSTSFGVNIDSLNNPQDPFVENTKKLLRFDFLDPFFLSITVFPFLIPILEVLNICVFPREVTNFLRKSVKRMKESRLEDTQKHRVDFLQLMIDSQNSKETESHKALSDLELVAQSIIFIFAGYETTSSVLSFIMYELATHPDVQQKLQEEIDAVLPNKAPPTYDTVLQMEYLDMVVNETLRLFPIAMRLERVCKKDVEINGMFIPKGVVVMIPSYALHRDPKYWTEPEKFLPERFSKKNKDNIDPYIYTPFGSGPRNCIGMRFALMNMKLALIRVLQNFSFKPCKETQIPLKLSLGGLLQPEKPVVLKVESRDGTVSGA
Outline: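 Luminescent readout of luciferin produced by CYP3A4 (20 nM) dealkylation of Luciferin-PPXE, 25 uM (its KM). NADPH-driven reaction ran 60 min at RT after 10 min compound preincubation; data scaled to 57 uM ketoconazole as 100% inhibition.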

[9] = Cell Viability - LYMP2-001 (AID 921);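 also: cells exposed to compound for 24 h at 37 °C; 0% = DMSO only and full inhibition = tetraoctylammonium bromide control wells; nearly all actives have a fitted effect of over 70% in size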
Outline: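 qHTS, 1536-well; lymphoblastoid cells, 24 hr compound, 37 C; ATP by CellTiter-Glo, 30 min RT; luminescence; Hill-fit AC50.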

Cc1ccccc1C#N
inactive: caspase-3 activation [1] 0.378% | outcome [2] | caspase-3 activation [3] 1.11% | caspase-3 activation [4] -1.44% | outcome [5] | outcome [6] | Potency [7] | Potency [8] | Potency [9]

CC/C=C1/OC(=O)c2ccccc21
inactive: caspase-3 activation [1] 0.157% | outcome [2] | caspase-3 activation [3] 0.49% | caspase-3 activation [4] 1.13% | outcome [5] | outcome [6] | Potency [7] | Potency [8] | Potency [9]

Cc1ccccc1C=O
inactive: caspase-3 activation [1] -0.421% | outcome [2] | caspase-3 activation [3] 0.931% | caspase-3 activation [4] 1.08% | outcome [5] | outcome [6] | Potency [7] | Potency [8] | Potency [9]

CNC(=O)c1ccccc1
inactive: caspase-3 activation [1] 0.192% | outcome [2] | caspase-3 activation [3] -1.03% | caspase-3 activation [4] -0.658% | outcome [5] | outcome [6] | Potency [7] | Potency [8] | Potency [9]

CC(C)Cc1nccs1
inactive: caspase-3 activation [1] 1.49% | outcome [2] | caspase-3 activation [3] 0.155% | caspase-3 activation [4] 2.01% | outcome [5] | outcome [6] | Potency [7] | Potency [8] | Potency [9]

Cc1cscn1
inactive: caspase-3 activation [1] 0.991% | outcome [2] | caspase-3 activation [3] 0.996% | caspase-3 activation [4] 1.04% | outcome [5] | outcome [6] | Potency [7] | Potency [8] | Potency [9]

CCCCC(C=O)CC (stereo not drawn)
inactive: caspase-3 activation [1] 0.71% | outcome [2] | caspase-3 activation [3] 3.13% | caspase-3 activation [4] 1.03% | outcome [5] | outcome [6] | Potency [7] | Potency [8] | Potency [9]

Cc1ccc([N+](=O)[O-])c(N)c1
inactive: caspase-3 activation [1] -0.782% | outcome [2] | caspase-3 activation [3] -0.384% | caspase-3 activation [4] 0.555% | outcome [5] | outcome [6] | Potency [7] | Potency [8] | Potency [9]

C=C(C)C(=O)OCCCCCC
inactive: caspase-3 activation [1] 0.76% | outcome [2] | caspase-3 activation [3] 0.664% | caspase-3 activation [4] -0.643% | outcome [5] | outcome [6] | Potency [7] | Potency [8] | Potency [9]

Cc1ccc2oc(=O)ccc2c1
inactive: caspase-3 activation [1] -0.888% | outcome [2] | caspase-3 activation [3] 1.34% | caspase-3 activation [4] -2.33% | outcome [5] | outcome [6] | Potency [7] | Potency [8] | Potency [9]

Cc1ccc(Br)cc1
inactive: caspase-3 activation [1] -0.699% | outcome [2] | caspase-3 activation [3] 0.265% | caspase-3 activation [4] 0.98% | outcome [5] | outcome [6] | Potency [7] | Potency [8] | Potency [9]

Cc1cccc2ccccc12
inactive: caspase-3 activation [1] 0.763% | outcome [2] | caspase-3 activation [3] 0.93% | caspase-3 activation [4] 0.828% | outcome [5] | outcome [6] | Potency [7] | Potency [8] | Potency [9]

CC(C)Nc1ccccc1
inactive: caspase-3 activation [1] 1.26% | outcome [2] | caspase-3 activation [3] 0.457% | caspase-3 activation [4] 2.55% | outcome [5] | outcome [6] | Potency [7] | Potency [8] | Potency [9]

NC(N)=S
inactive: caspase-3 activation [1] -0.0158% | outcome [2] | caspase-3 activation [3] 1.67% | caspase-3 activation [4] -1.2% | outcome [5] | outcome [6] | Potency [7] | Potency [8] | Potency [9]

CNc1ccccc1
inactive: caspase-3 activation [1] 1.7% | outcome [2] | caspase-3 activation [3] 0.262% | caspase-3 activation [4] -1.03% | outcome [5] | outcome [6] | Potency [7] | Potency [8] | Potency [9]

O=C1OC(=O)c2c(Cl)c(Cl)c(Cl)c(Cl)c21
inactive: caspase-3 activation [1] -0.0678% | outcome [2] | caspase-3 activation [3] -0.63% | caspase-3 activation [4] 1.4% | outcome [5] | outcome [6] | Potency [7] | Potency [8] | Potency [9]

OC(CCl)CCl
inactive: caspase-3 activation [1] 2.07% | outcome [2] | caspase-3 activation [3] 1.01% | caspase-3 activation [4] 2.01% | outcome [5] | outcome [6] | Potency [7] | Potency [8] | Potency [9]

CC1CCC2CC1C2(C)C (stereo not drawn)
inactive: caspase-3 activation [1] 0.29% | outcome [2] | caspase-3 activation [3] 1.27% | caspase-3 activation [4] -2.62% | outcome [5] | outcome [6] | Potency [7] | Potency [8] | Potency [9]

O=C(O)CN(CC(=O)O)CC(=O)O
inactive: caspase-3 activation [1] 1.04% | outcome [2] | caspase-3 activation [3] 2.27% | caspase-3 activation [4] 0.365% | outcome [5] | outcome [6] | Potency [7] | Potency [8] | Potency [9]

O=c1[nH][nH]c(=O)c2cc([N+](=O)[O-])ccc12
inactive: caspase-3 activation [1] -0.0154% | outcome [2] | caspase-3 activation [3] -0.659% | caspase-3 activation [4] 4.2% | outcome [5] | outcome [6] | Potency [7] | Potency [8] | Potency [9]

O=Cc1ccc(Cl)cc1
inactive: caspase-3 activation [1] 0.65% | outcome [2] | caspase-3 activation [3] 0.113% | caspase-3 activation [4] 2% | outcome [5] | outcome [6] | Potency [7] | Potency [8] | Potency [9]

CCCCN(CCO)CCCC
inactive: caspase-3 activation [1] 0.749% | outcome [2] | caspase-3 activation [3] -0.761% | caspase-3 activation [4] -0.886% | outcome [5] | outcome [6] | Potency [7] | Potency [8] | Potency [9]
